Data published in PubChem BioAssay AID1159580 (chemical genetic matrix, 2015).
Hit rate of the full screen: of about 5,500 compounds, about 2,000 (36%) were called active. Another 18% or so got no clear call; they are omitted. Rule as the data show it: active = normalized growth mostly below about 0.91 (no sharp cut-off); inconclusive = no clear call, values can overlap the other calls; inactive = mostly above about 0.92. The list shows a part of the results.

Assay: chemical genetic growth profiling, strain panel (AID 1159580);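 also: tested at 20 µM; growth read once vehicle control cultures reached saturation at 30 °C; 1 = growth at the plate median or of vehicle wells; lower values mean less growth of the strain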
Conditions: growth OD

Measured: normalized growth

CNC[C@H](O)c1cccc(O)c1
inactive: S. cerevisiae deletion strains, locus YKL009W, strain mrt4, active compounds read low 1 | S. cerevisiae deletion strains, locus YKL068W, active compounds read low 1.01 | S. cerevisiae deletion strains, locus YKL085W, strain MDH1 (second series), active compounds read low 1.01 | S. cerevisiae deletion strains, locus YKL085W, strain MDH1, active compounds read low 1.01 | S. cerevisiae deletion strains, locus YKL160W, strain elf1, active compounds read low 0.963 | S. cerevisiae deletion strains, locus YKL190W, strain CNB1, active compounds read low 1 | S. cerevisiae deletion strains, locus YKR001C, strain vps1, active compounds read low 1.02 | S. cerevisiae deletion strains, locus YKR026C, strain gcn3, active compounds read low 0.99 | S. cerevisiae deletion strains, locus YKR091W, strain srl3, active compounds read low 0.962 | S. cerevisiae deletion strains, locus YLL001W, strain dnm1, active compounds read low 0.962 | S. cerevisiae deletion strains, locus YLL026W, active compounds read low 0.977 | S. cerevisiae deletion strains, locus YLL041C, strain sdh2, active compounds read low 0.985 | S. cerevisiae deletion strains, locus YLR027C, strain aat2, active compounds read low 0.974 | S. cerevisiae deletion strains, locus YLR039C, strain RIC1, active compounds read low 1.03 | S. cerevisiae deletion strains, locus YLR058C, strain SHM2, active compounds read low 1.01 | S. cerevisiae deletion strains, locus YLR102C, strain apc9, active compounds read low 1.01 | S. cerevisiae deletion strains, locus YLR113W, strain HOG1, active compounds read low 1 | S. cerevisiae deletion strains, locus YLR221C, strain rsa3, active compounds read low 0.987 | S. cerevisiae deletion strains, locus YLR258W, strain gsy2, active compounds read low 0.986 | S. cerevisiae deletion strains, locus YLR262C, strain YPT6 (second series), active compounds read low 0.969 | S. cerevisiae deletion strains, locus YLR262C, strain YPT6, active compounds read low 1.03 | S. cerevisiae deletion strains, locus YLR268W, strain sec22, active compounds read low 1.02 | S. cerevisiae deletion strains, locus YLR320W, strain mms22, active compounds read low 0.964 | S. cerevisiae deletion strains, locus YLR330W, strain CHS5, active compounds read low 1.01 | S. cerevisiae deletion strains, locus YLR342W, strain FKS1 (second series), active compounds read low 0.994 | S. cerevisiae deletion strains, locus YLR342W, strain FKS1, active compounds read low 0.963 | S. cerevisiae deletion strains, locus YLR357W, strain rsc2, active compounds read low 0.906 | S. cerevisiae deletion strains, locus YLR370C, strain arc18, active compounds read low 0.991 | S. cerevisiae deletion strains, locus YLR371W, strain rom2, active compounds read low 1.01 | S. cerevisiae deletion strains, locus YLR384C, strain iki3, active compounds read low 0.979 | S. cerevisiae deletion strains, locus YLR418C, strain cdc73, active compounds read low 1.02 | S. cerevisiae deletion strains, locus YML016C, strain PPZ1, active compounds read low 1.01 | S. cerevisiae deletion strains, locus YML032C, strain rad52, active compounds read low 1.02 | S. cerevisiae deletion strains, locus YML120C, strain ndi1, active compounds read low 0.979 | S. cerevisiae deletion strains, locus YML124C, strain tub3, active compounds read low 1.02 | S. cerevisiae deletion strains, locus YMR058W, strain fet3, active compounds read low 0.971 | S. cerevisiae deletion strains, locus YMR078C, strain ctf18, active compounds read low 1.01 | S. cerevisiae deletion strains, locus YMR125W, strain sto1, active compounds read low 0.995 | S. cerevisiae deletion strains, locus YMR129W, active compounds read low 0.988 | S. cerevisiae deletion strains, locus YMR205C, strain PFK2, active compounds read low 0.965 | S. cerevisiae deletion strains, locus YMR223W, strain ubp8, active compounds read low 1.01 | S. cerevisiae deletion strains, locus YMR231W, strain pep5, active compounds read low 0.982 | S. cerevisiae deletion strains, locus YMR263W, strain SAP30, active compounds read low 1.01 | S. cerevisiae deletion strains, locus YMR307W, strain GAS1, active compounds read low 1.02 | S. cerevisiae deletion strains, locus YNL067W, strain RPL9B, active compounds read low 1 | S. cerevisiae deletion strains, locus YNL071W, strain lat1, active compounds read low 0.998 | S. cerevisiae deletion strains, locus YNL128W, strain TEP1, active compounds read low 1.01 | S. cerevisiae deletion strains, locus YNL153C, strain GIM3, active compounds read low 1.01 | S. cerevisiae deletion strains, locus YNL183C, strain NPR1, active compounds read low 0.975 | S. cerevisiae deletion strains, locus YNL209W, strain ssb2, active compounds read low 0.991 | S. cerevisiae deletion strains, locus YNL233W, strain BNI4, active compounds read low 1.01 | S. cerevisiae deletion strains, locus YNL248C, strain rpa49, active compounds read low 0.988 | S. cerevisiae deletion strains, locus YNL250W, strain rad50, active compounds read low 1.02 | S. cerevisiae deletion strains, locus YNL271C, strain bni1, active compounds read low 1.02 | S. cerevisiae deletion strains, locus YNL298W, strain CLA4, active compounds read low 1.03 | S. cerevisiae deletion strains, locus YNL307C, strain MCK1, active compounds read low 1.02 | S. cerevisiae deletion strains, locus YNL322C, strain KRE1 (second series), active compounds read low 0.976 | S. cerevisiae deletion strains, locus YNL322C, strain KRE1, active compounds read low 1 | S. cerevisiae deletion strains, locus YNR049C, strain mso1, active compounds read low 0.993 | S. cerevisiae deletion strains, locus YNR052C, strain pop2, active compounds read low 1.02 | S. cerevisiae deletion strains, locus YOL006C, strain TOP1, active compounds read low 1.05 | S. cerevisiae deletion strains, locus YOL012C, strain htz1 0.81 | S. cerevisiae deletion strains, locus YOL147C, strain pex11, active compounds read low 1.02 | S. cerevisiae deletion strains, locus YOR001W, strain rrp6, active compounds read low 0.977 | S. cerevisiae deletion strains, locus YOR061W, strain CKA2, active compounds read low 1.01 | S. cerevisiae deletion strains, locus YOR069W, strain VPS5, active compounds read low 1.01 | S. cerevisiae deletion strains, locus YOR070C, strain gyp1, active compounds read low 0.994 | S. cerevisiae deletion strains, locus YOR080W, strain dia2, active compounds read low 0.98 | S. cerevisiae deletion strains, locus YOR083W, strain WHI5, active compounds read low 0.953 | S. cerevisiae deletion strains, locus YOR106W, strain vam3, active compounds read low 0.98 | S. cerevisiae deletion strains, locus YOR136W, strain idh2, active compounds read low 1.02 | S. cerevisiae deletion strains, locus YOR144C, strain elg1, active compounds read low 1.01 | S. cerevisiae deletion strains, locus YOR184W, strain ser1, active compounds read low 1.04 | S. cerevisiae deletion strains, locus YOR231W, strain MKK1, active compounds read low 1 | S. cerevisiae deletion strains, locus YOR265W, strain rbl2, active compounds read low 0.989 | S. cerevisiae deletion strains, locus YOR270C, strain vph1, active compounds read low 1 | S. cerevisiae deletion strains, locus YOR290C, strain snf2, active compounds read low 0.993 | S. cerevisiae deletion strains, locus YOR316C, strain cot1, active compounds read low 1.02 | S. cerevisiae deletion strains, locus YPL051W, strain arl3, active compounds read low 0.973 | S. cerevisiae deletion strains, locus YPL055C, strain LGE1, active compounds read low 1.01 | S. cerevisiae deletion strains, locus YPL078C, strain atp4, active compounds read low 0.966 | S. cerevisiae deletion strains, locus YPL106C, strain sse1, active compounds read low 0.95 | S. cerevisiae deletion strains, locus YPL240C, strain hsp82, active compounds read low 0.982 | S. cerevisiae deletion strains, locus YPL241C, strain CIN2, active compounds read low 1.01 | S. cerevisiae deletion strains, locus YPL256C, strain CLN2, active compounds read low 1.01 | S. cerevisiae deletion strains, locus YPR119W, strain clb2, active compounds read low 1.01 | S. cerevisiae deletion strains, locus YPR141C, strain kar3, active compounds read low 1.02 | S. cerevisiae deletion strains, locus YPR163C, strain tif3, active compounds read low 1.02 | S. cerevisiae deletion strains, locus YPR167C, strain met16, active compounds read low 1.02 | S. cerevisiae deletion strains, strain wtn01, active compounds read low 1.01 | S. cerevisiae strains, strain wild type, active compounds read low 1.01
